Shiga toxin inh = inhibitors of Shiga toxin in Vero cells; Vero cells, Shiga toxin protein synthesis inhibition reporter; inhibition, % at 38.7 µM; 290,000 tested, 9.2% active; AID 2315; in the data active = inhibition mostly above about 28%, no sharp cut-off; inactive = mostly below about 43%; note: 0% is about no effect
FBPA Giardia inh = blocks Giardia fructose-bisphosphate aldolase activity; A8B2U2; Potency, µM (top dose mostly 59.6 µM), for the others: top-dose activity, negative = inhibition, hits mostly inhibitors; purified Giardia FBPA; 290,000 tested, 0.71% active; note: potency is the fitted concentration of half-maximal effect; % is set by controls: 0 for no effect and ±100 for the full control effect; nearly all actives have a fitted effect of over 55% in size
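40 nM FBPA preincubated 10 min at RT with compound (up to 57.5 uM final), then substrate plus GAPDH/TPI/NAD/arsenate coupling and diaphorase/resazurin added. Fluorescence read after 20 min at RT, 525/598 nm.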
NS1 function inh = blocks influenza NS1 protein function | Potency, µM (highest dose often 46.1 µM), for inactives: at the highest dose activity, positive = more growth | 270,000 tested, 0.4% active; calls by dose curve; note: potency is the fitted concentration of half-maximal effect; actives are rising curves; nearly all actives have a fitted effect of over 50% in size
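Compounds were scored for reversing the slow growth caused by influenza A NS1 in S. cerevisiae, measured by optical density at 600 nm. Assay medium contained 2% galactose at pH 6.0; NS1-free yeast of the same strain were the positive control.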
LmPK inhibitor = blocks Leishmania mexicana pyruvate kinase activity; Q27686; 290,000 tested, 0.37% active; purified LmPK, Kinase-Glo ATP luminescence, 1 h; Potency, µM (highest dose often 57.5 µM), for inactives: at the top dose activity change, negative = inhibition, hits mostly inhibitors; note: potency is the fitted concentration of half-maximal effect; % is set by controls: 0 for no effect and ±100 for the full control effect
Target sequence (Q27686 whole entry, looked up): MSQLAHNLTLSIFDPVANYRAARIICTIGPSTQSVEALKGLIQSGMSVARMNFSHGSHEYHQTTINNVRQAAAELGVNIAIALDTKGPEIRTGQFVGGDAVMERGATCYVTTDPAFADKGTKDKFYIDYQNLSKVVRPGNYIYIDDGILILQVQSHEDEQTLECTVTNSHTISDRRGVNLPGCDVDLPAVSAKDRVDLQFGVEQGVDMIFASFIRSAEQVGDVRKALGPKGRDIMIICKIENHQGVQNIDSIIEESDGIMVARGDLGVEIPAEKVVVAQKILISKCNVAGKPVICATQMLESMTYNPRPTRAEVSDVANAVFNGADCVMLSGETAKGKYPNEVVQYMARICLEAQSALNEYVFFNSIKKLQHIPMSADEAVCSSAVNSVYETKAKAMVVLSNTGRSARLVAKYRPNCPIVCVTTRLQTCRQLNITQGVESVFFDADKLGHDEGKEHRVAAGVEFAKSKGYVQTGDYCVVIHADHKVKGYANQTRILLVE
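Purified LmPK (0.1 nM) converted ADP (0.1 mM) to ATP with PEP (0.5 mM) in imidazole buffer pH 7.2 with KCl and MgCl2, 1 h at room temperature. ATP was read by Kinase-Glo luminescence; data normalized to uninhibited and no-enzyme controls.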
CHX counter = counter-screen hit for Shiga toxin inhibitors, cycloheximide. cell reporter, cycloheximide protein synthesis inhibition counterscreen. max response, %. 300,000 tested, 12% active. AID 2314; in the data active = max response mostly above about 13%, no sharp cut-off; inactive = mostly below about 14%; note: read at 38.3 µM for the half of the compounds with a filed dose; 0% is about no effect
* = called active by the depositor; ? = inconclusive; . = no result shown; [ ] = another dose, or the depositor's remark. Shown are actives, neighbours in structure and some others; about 14% of the full set was active somewhere. Unless noted, calls come from the whole dose curve; as a rule, active = well fitted curve in the direction sought with a large enough effect; inconclusive = small, poorly fitted or top-dose-only effect, or another doubt; inactive = no such curve, though single readings can be large; an effect the other way counts as inactive or inconclusive.

SMILES | Shiga toxin inh | FBPA Giardia inh | NS1 function inh | LmPK inhibitor | CHX counter
COc1cc(NC(=O)CCc2ccccc2)nc(OC)n1 | 48* | 4% | -9% | 1% | 35*
O=c1[nH]cc(CS(=O)(=O)Cc2c[nH]c(=O)[nH]c2=O)c(=O)[nH]1 | . | . | 1% | . | .
Cc1cccc(NC(=O)c2cc(Cl)nc3ccccc23)n1 | -4 | -4% | -7% | -2% | 9
Cc1[nH]nc(NCCO)c1[N+](=O)[O-] | -5 | -1% | . | 1% | 1
CC(C)C[C@@H](CC(=O)N[C@@H](CCC(=O)O)CC(=O)O)NC(=O)[C@@H]1CNCC[C@H]1NC(=O)C[C@H](CCCN)NC(=O)C[C@H](Cc1ccccc1)NC(=O)[C@@H]1CNCC[C@H]1N | . | -14% | . | . | .
COc1cccc2cc(-c3nc4ccccc4o3)c(=O)oc12 | 106* | -2% | . | 1% | 45*
O=C(Nc1ccc2c(c1)OCCO2)c1cccc(Br)c1 | 43* | -2% | -86% | -13% | 38*
COC(=O)c1ccc(COc2ccc(-c3nn[nH]n3)cc2)cc1 | -9 | 17% | -12% | -8% | -2
OC(COc1ccc2cc(Br)ccc2c1)CN1CCCC1 (stereo not drawn) | 77* | -16% | -1% | 2% | 46*
Nc1ccccc1NC(=O)c1ccccc1N | 30* | 4%[12.9 µM] | -7% | -1% | 36*
Oc1cccc(O)c1 | . | 8% | . | . | .
Nc1nc(Nc2ccc(Cl)cc2)nc(NCc2ccco2)c1[N+](=O)[O-] | 84* | -8% | -2% | 0% | 48*
c1ccc(CCNc2nc(-c3cccnc3)cs2)cc1 | 40* | -29% | -19% | -1% | 62*
CN(C)[C@@H]1C(=O)C(C(N)=O)=C(O)[C@@]2(O)C(=O)C3=C(O)c4c(O)cccc4[C@@](C)(O)[C@H]3[C@H](O)[C@@H]12 | -5 | 4.5µM* | 10% | -1% | -2
Cc1ccc(C)c2[nH]c(=O)c(C(c3nnnn3Cc3ccco3)N3CCc4ccccc4C3)cc12 (stereo not drawn) | 78* | ? | ? | 3% | 27*
Oc1ccc(/C=N/Nc2ccnc3cc(Cl)ccc23)c(O)c1 | 38* | 0% | -13% | -2% | 23*
N/C(Cc1ccccc1)=N\OC(=O)c1cccc2ccccc12 | 64* | -2% | -55% | 1% | 29*
Cn1c(O)c(Cc2ccc(OCc3ccccc3)cc2)c(=O)n(C)c1=O | 47 | 2% | -35% | 0% | 13
O=C(COC(=O)c1ccccc1)NCCC1=CCCCC1 | 13 | 4% | . | 3% | 14*
CC(=O)c1ccc(NC(=S)NCCc2cccc(Cl)c2)cc1 | 78* | -6% | -8% | 0% | 27*
O=C(NCc1cccs1)C1CCCN1C(=O)Nc1ccccc1[N+](=O)[O-] (stereo not drawn) | -7 | 5% | 13% | -1% | -2
Cc1ccc2nc(-c3cccc(NC(=O)c4ccc5c(c4)OCCO5)c3)oc2c1 | 34 | 2% | -3% | 0% | 20*
COc1c2c(c(C(=O)/C=C/C(C)=C/c3ccccc3)c3c1OCO3)CCN(C)C2 | . | 0% | . | . | .
CN(C)CCSCCO | . | . | -4% | . | .
C(=N\Nc1ccccn1)/c1cccnc1 | . | ? | 5% | 3% | 24*
SMILES | Shiga toxin inh | FBPA Giardia inh | NS1 function inh | LmPK inhibitor | CHX counter
CCOC(=O)Cn1nnc(-c2ccc([N+](=O)[O-])cc2)n1 | 14 | -2% | -1% | -3% | 11*
NC(=O)C(=O)NN=C1C2CC3CC(C2)CC1C3 | 16 | -10% | 8% | -2% | 8.0*
c1ccc(CNc2oc(-c3ccccc3)nc2-c2cccc3ccccc23)cc1 | . | -4% | . | . | .
CCn1ccnc1CN(C)C(=O)CCc1nnc(CCCc2ccccc2)o1 | 20 | -6% | -7% | 1% | 10
N#Cc1cccc(CS(=O)(=O)c2ccccc2)c1 | . | -1% | . | . | .
COc1ccc(S(=O)(=O)NCC2CCC(C(=O)NCCCN3CCCC3=O)CC2)cc1 (stereo not drawn) | 15 | 5% | -6% | 7% | -2
Cc1ccc2nc(-c3ccc(NC(=O)CN4C(=O)c5ccccc5C4=O)cc3)sc2c1 | 108* | 2% | 18% | -4% | 75*
O=C(O)C1C2C=CC(C2)C1C(=O)NCCC1=CCCCC1 (stereo not drawn) | 12 | 13% | -1% | -1% | -1
CCOc1ccc(Nc2nc(N)nc(CSC(=S)N3CCN(c4ccccc4)CC3)n2)cc1 | 25 | -7% | 8% | -3% | 4
CCOc1cc(C(=O)NC2CC(C)(C)NC(C)(C)C2)cc(OCC)c1OCC | 2 | -3% | 10% | 2% | -1
CCN(CC)S(=O)(=O)c1cccc(C(=O)N/N=C/c2ccc([N+](=O)[O-])o2)c1 | 21 | -17% | . | -3% | 11
COc1ccc(NC(=S)Nc2cccc3cnccc23)cc1 | 32 | ? | 10% | 0% | -3
O=C(Nc1ccccc1Oc1ccccc1)c1cccs1 | -1 | 3% | -9% | 1% | -3
COc1ccc(-c2c(C)nc3c(-c4ccsc4)cnn3c2N)cc1 | 85* | 5% | 3% | -1% | 33*
O=C(Nc1cnn(C23CC4CC(CC(C4)C2)C3)c1)c1cnn2cccnc12 | 90* | -12% | -33% | 6% | 64*
COc1ccc(/C=C2\SC(N)=NC2=O)cc1Br | . | -9% | 4% | 7% | 19*
O=C(CCC(=O)N(CC(=O)NC1CCCC1)c1ccc(F)cc1)Nc1nccs1 | 15 | . | 1% | -8% | -6
O=C(Nc1ccc2c(c1)OCCO2)N1CCN(Cc2ccccc2)CC1 | 61* | 1% | . | -5% | 38*
COC(=O)c1ccc(Cc2ccc(C(=O)OC)o2)o1 | -6 | 11% | -12% | 1% | -2
COc1cccc(NC(=S)N2c3ccccc3CC2C)c1 (stereo not drawn) | 31 | -16% | 4% | 6% | 19*
c1ccc(C2CSc3ccccc3N2)cc1 (stereo not drawn) | 102* | -3% | 3% | 1% | 64*
O=Cc1ccc(OCc2ccc3c(c2)OCO3)cc1 | . | 9% | -108% | -14% | 35*
CC(C)(C)[Si](C)(C)c1c2c(nc3ccc(OCc4ccccc4)cc13)-c1cccc(=O)n1C2 | . | -12% | . | . | .
CNNC(=S)NCCC1=CCCCC1 | 18 | -8% | -2% | 1% | 16*
O=C(Nc1ccccc1)N1CCN(Cc2ccc3c(c2)OCO3)CC1 | -14 | 3% | -5% | 12% | -4
O=C(COC(=O)C1=COCCO1)Nc1cccc(Oc2ccccc2)c1 | -1 | 0% | -12% | 9% | 1
Cc1[nH]c2ccccc2c1/C=N/NC(=O)c1cccs1 | 100 | -15% | -1% | 0% | 51*
OCCCn1c(-c2ccccc2)csc1=Nc1ccccc1 | 73* | -4% | . | 0% | 32
O=C(Nc1ccccc1-c1ccccc1)c1ccc(=O)[nH]n1 | 83* | 8% | -5% | -1% | 46*
CC(C)(C)c1ccc(O)c(/C=N\O)c1 | 53* | -19% | -24% | -7% | 18*

From PubChem BioAssay
